SMILES strings stand for the structures. The campaign covered roughly 39,000 compounds. About 3,300 (8.5%) were called active. This is one part of a sample in which actives are shown more often than they occur.

The test system of this assay is HepG2. The assay is described as follows: cytotoxicity call (relative viability < 0.9). The note with it: 10 µM.
In the case of `COc1ccc(S(=O)(=O)Nc2ccc3c(c2)C(=O)N([C@@H](C)CO)C[C@H](C)[C@@H](CN(C)S(=O)(=O)c2ccc(Cl)cc2)OCCCC[C@@H](C)O3)cc1`, the cytotoxicity call was “inactive”.

For `CCC1(O)CC2CN(CCc3c([nH]c4ccccc34)C(C(=O)OC)(c3cc4c(cc3OC)N(C=O)C3C(O)(C(=O)OC)C(OC(C)=O)C5(CC)C=CCN6CCC43C65)C2)C1.O=S(=O)(O)O` (stereo not given), the cytotoxicity call is “active”.

`C[C@H](CO)N1C[C@H](C)[C@@H](CN(C)C(=O)c2ccncc2)Oc2ncc(C#CC3CCCCC3)cc2C1=O`: the cytotoxicity call is “inactive”.

`COc1ccc(NC(=O)Nc2ccc3c(c2)C(=O)N([C@@H](C)CO)C[C@@H](C)[C@@H](CN(C)S(=O)(=O)c2ccc(F)cc2)OCCCC[C@H](C)O3)cc1`: the cytotoxicity call is “inactive”.

Take `C[C@@H]1CN([C@@H](C)CO)S(=O)(=O)c2ccc(-c3cncnc3)cc2O[C@H]1CN(C)C(=O)Cc1ccccc1`: the cytotoxicity call was “inactive”.

For the molecule `O=C1CN(S(=O)(=O)Cc2ccccc2)C[C@@H]2[C@H](c3ccc(C#Cc4ccc(F)cc4)cc3)[C@H](CO)N12`, the cytotoxicity call was “inactive”.

Turning to `CCC(=O)N1CCC[C@H](C(=O)O)C1`, the cytotoxicity call is “inactive”.

As for `COc1cc([C@@H]2c3cc4c(cc3[C@@H](O[C@@H]3O[C@@H]5CO[C@@H](C)O[C@H]5[C@H](O)[C@H]3O)[C@@H]3COC(=O)[C@@H]23)OCO4)cc(OC)c1O`, the cytotoxicity call is “inactive”.

On to `C[C@H]1CCCCO[C@H](CN(C)CC2CCCCC2)[C@@H](C)CN([C@@H](C)CO)C(=O)c2cc(NC(=O)NC3CCCCC3)ccc2O1`, for which the cytotoxicity call was “active”.

For the molecule `Cc1cc(C(=O)Nc2cccc3c2O[C@H](CN(C)C(=O)NC2CCCCC2)[C@@H](C)CN([C@@H](C)CO)C3=O)n(C)n1`, the cytotoxicity call was “inactive”.

For `O=C(Cc1ccc2c(c1)OCO2)N[C@@H]1CCNC[C@H]1O`, the cytotoxicity call was “inactive”.

Regarding `C[C@@H]1CN([C@H](C)CO)C(=O)Cc2cc(NC(=O)Nc3ccc(F)cc3)ccc2O[C@@H]1CN(C)Cc1ccc(C(=O)Nc2ccccc2N)cc1`, the cytotoxicity call was “active”.

On to `COCC#Cc1cnc2c(c1)C(=O)N([C@@H](C)CO)C[C@H](C)[C@H](CN(C)C(C)=O)O2`, for which the cytotoxicity call is “inactive”.

Regarding `COc1ccc(C=Cc2cc(O)cc(O[C@@H]3O[C@H](CO)[C@@H](O)[C@H](O)[C@H]3O)c2)cc1`, the cytotoxicity call was “inactive”.

Regarding `O=C(C[C@@H]1C[C@@H]2c3cc(NC(=O)Nc4ccccc4)ccc3O[C@@H]2[C@H](CO)O1)NCCN1CCCCC1`, the cytotoxicity call was “inactive”.

For the molecule `C[C@@H]1CN([C@@H](C)CO)S(=O)(=O)c2ccc(C#Cc3ccccc3F)cc2O[C@H]1CN(C)C(=O)Cc1cccnc1`, the cytotoxicity call was “inactive”.

Turning to `CC(=O)N1[C@@H]2c3ccc(-c4ccccc4)c(=O)n3C[C@H]1[C@H](CO)[C@H]2C(=O)NCCCN1CCOCC1`, the cytotoxicity call is “inactive”.

On to `C[C@@H]1CN([C@@H](C)CO)C(=O)c2cc(NS(=O)(=O)c3ccc(Cl)cc3)ccc2O[C@@H](C)CCCCO[C@H]1CN(C)C(=O)C1CCCCC1`, for which the cytotoxicity call is “inactive”.

For `COc1ccc([Si](C)(C)[C@@H]2[C@@H](CCn3cc(CCO)nn3)O[C@]3(C(=O)N(Cc4ccc(N5C(=O)c6cccc7cccc5c67)cc4)c4ccccc43)[C@H]2C)cc1`, the cytotoxicity call was “active”.

Regarding `C[C@@H]1CCCCO[C@@H](CN(C)S(=O)(=O)c2ccc(Cl)cc2)[C@H](C)CN([C@@H](C)CO)C(=O)c2cc(NC(=O)CCC(F)(F)F)ccc2O1`, the cytotoxicity call was “active”.

As to `COc1ccc(NC(=O)N(C)C[C@H]2Oc3ccc(NS(C)(=O)=O)cc3CC(=O)N([C@H](C)CO)C[C@H]2C)cc1`, the cytotoxicity call was “inactive”.

Take `C[C@H](CO)N1C[C@H](C)[C@@H](CN(C)S(=O)(=O)c2ccc(F)cc2)OCCCC[C@H](C)Oc2ccc(NC(=O)Nc3ccc(F)cc3)cc2C1=O`: the cytotoxicity call was “inactive”.

In the case of `O=C(Nc1cc(Cl)ccc1Cl)c1cc(Cl)ccc1NS(=O)(=O)c1ccc(Cl)c([N+](=O)[O-])c1`, the cytotoxicity call is “active”.

As for `CC[C@@H](NC)C(=O)O`, the cytotoxicity call was “inactive”.

With `C[C@H]1CN([C@@H](C)CO)C(=O)c2cccc(NC(=O)c3cnccn3)c2O[C@H]1CN(C)S(=O)(=O)c1ccc(Cl)cc1`, the cytotoxicity call is “inactive”.

In the case of `COC(=O)C1=C2CC[C@H](CO)NC(=O)N[C@H](Cc3ccccc3)C(=O)NCc3cn(nn3)C[C@@H](Cc3ccccc3)NC(=O)c3oc(c(C(=O)OC)c3C(=O)OC)CC[C@H](CO)NC(=O)N[C@H](Cc3ccccc3)C(=O)NCc3cn(nn3)C[C@@H](Cc3ccccc3)NC(=O)C(=C1C(=O)OC)O2`, the cytotoxicity call was “inactive”.

For the molecule `C[C@@H]1CN([C@@H](C)CO)S(=O)(=O)c2ccc(C#Cc3ccccc3F)cc2O[C@@H]1CN(C)CC1CCOCC1`, the cytotoxicity call was “inactive”.

With `C[C@H](CO)N1C[C@H](C)[C@H](CN(C)Cc2ccc(C(F)(F)F)cc2)Oc2ccc(NC(=O)Nc3ccc(F)cc3)cc2C1=O`, the cytotoxicity call is “inactive”.

In the case of `CCS(=O)(=O)NCC[C@H]1CC[C@H](NS(=O)(=O)c2cccc(F)c2)[C@@H](CO)O1`, the cytotoxicity call is “inactive”.

Consider `C[C@H](CO)N1C[C@H](C)[C@H](CN(C)S(=O)(=O)c2cn(C)cn2)OCc2ccccc2-c2ccccc2C1=O`, for which the cytotoxicity call is “inactive”.

In the case of `CCCN(C)C[C@@H]1OCCCC[C@@H](C)Oc2ccc(NC(=O)Nc3ccc(F)cc3)cc2C(=O)N([C@H](C)CO)C[C@H]1C`, the cytotoxicity call is “inactive”.

Turning to `CC(C)NC(=O)N(C)C[C@H]1Oc2cc(C#Cc3cccc(F)c3)ccc2S(=O)(=O)N([C@H](C)CO)C[C@H]1C`, the cytotoxicity call is “inactive”.

As for `COc1ccc2c3c([nH]c2c1)[C@H](CO)N(Cc1ccc(cc1)Cl)C[C@]13CCN(CC1)Cc1nccs1`, the cytotoxicity call is “inactive”.

On to `C1=C(c2ccccc2)CC(c2ccccc2)=NN=C1c1ccccc1`, for which the cytotoxicity call is “inactive”.

For `C[C@H](CO)N1C[C@H](C)[C@@H](CN(C)S(=O)(=O)c2cn(C)cn2)Oc2ccc(NS(C)(=O)=O)cc2C1=O`, the cytotoxicity call was “inactive”.

On to `C[C@H](CO)N1C[C@H](C)[C@@H](CN(C)Cc2ccc(C(F)(F)F)cc2)OCCCC[C@H](C)Oc2ccc(NC(=O)Cc3ccccc3)cc2C1=O`, for which the cytotoxicity call was “active”.

Take `COc1ccc(CN(C)C[C@@H]2Oc3c(NC(=O)Nc4ccc(C(F)(F)F)cc4)cccc3C(=O)N([C@@H](C)CO)C[C@H]2C)cc1`: the cytotoxicity call is “active”.

Regarding `C[C@H]1CN([C@@H](C)CO)S(=O)(=O)c2ccc(-c3ccncc3)cc2O[C@@H]1CN(C)S(=O)(=O)c1ccccc1F`, the cytotoxicity call was “inactive”.

For the molecule `C[C@@H]1CN([C@@H](C)CO)C(=O)Cc2cc(NC(=O)CCCCCC(=O)Nc3ccccc3N)ccc2O[C@@H]1CN(C)Cc1ccccc1`, the cytotoxicity call is “inactive”.

Take `C[C@H](CO)N1C[C@H](C)[C@@H](CN(C)Cc2ccccc2)Oc2c(NC(=O)c3cnccn3)cccc2C1=O`: the cytotoxicity call was “inactive”.

As to `C[C@@H]1CN([C@@H](C)CO)C(=O)Cc2cc(NC(=O)CCC(F)(F)F)ccc2O[C@@H]1CN(C)Cc1ccc(Oc2ccccc2)cc1`, the cytotoxicity call was “active”.

`C[C@@H]1CN([C@H](C)CO)C(=O)c2cc(NS(=O)(=O)c3ccc(F)cc3)ccc2O[C@H]1CN(C)Cc1ccc(Oc2ccccc2)cc1`: the cytotoxicity call is “inactive”.

`CCOC(=O)[C@@H](N)Cc1ccc(O)c(O)c1`: the cytotoxicity call is “inactive”.

On to `C[C@@H]1CCCCO[C@H](CN(C)Cc2ccc(C(F)(F)F)cc2)[C@@H](C)CN([C@H](C)CO)C(=O)c2cc(NC(=O)Nc3ccc4c(c3)OCO4)ccc2O1`, for which the cytotoxicity call is “active”.

In the case of `COc1ccc(S(=O)(=O)Nc2ccc3c(c2)CC(=O)N([C@@H](C)CO)C[C@H](C)[C@@H](CN(C)S(=O)(=O)c2ccccc2)O3)cc1`, the cytotoxicity call is “inactive”.

Turning to `C[C@H](CO)N1C[C@H](C)[C@H](CN(C)C(=O)c2ccncc2)Oc2cc(C#C[C@@H](C)O)ccc2S1(=O)=O`, the cytotoxicity call is “inactive”.

For `O=C1O[C@H](c2ccccc2)[C@H](c2ccccc2)N2[C@H]1[C@@H](C(=O)NC[C@@H](O)c1ccccc1)[C@]1(C(=O)Nc3ccc(C#CC4(O)CCCCCC4)cc31)[C@H]2c1ccccc1OCCO`, the cytotoxicity call was “inactive”.

As for `Cc1noc(C)c1NC(=O)N(C)C[C@H]1Oc2c(NC(=O)Cn3cnnn3)cccc2C(=O)N([C@H](C)CO)C[C@@H]1C`, the cytotoxicity call is “inactive”.

As to `C[C@H]1CN([C@@H](C)CO)C(=O)Cc2cc(NC(=O)CCCCCC(=O)Nc3ccccc3N)ccc2O[C@@H]1CN(C)C(=O)Nc1cccc2ccccc12`, the cytotoxicity call is “inactive”.

`CC(C)NC(=O)Nc1ccc2c(c1)C(=O)N([C@@H](C)CO)C[C@H](C)[C@@H](CN(C)C(=O)Nc1ccccc1)OCCCC[C@@H](C)O2`: the cytotoxicity call is “inactive”.

As to `C[C@@H]1CN([C@@H](C)CO)C(=O)c2cc(NC(=O)Nc3cccc4ccccc34)ccc2O[C@H]1CN(C)C(=O)NC1CCCCC1`, the cytotoxicity call is “inactive”.

Take `C[C@H](CO)N1C[C@H](C)[C@@H](CN(C)Cc2ccc(Cl)c(Cl)c2)OCCCC[C@H](C)Oc2ccc(NC(=O)C3CCCCC3)cc2C1=O`: the cytotoxicity call is “inactive”.

For the molecule `Cc1ccc(CNc2ccc3c(c2)ncn3C2CCCCC2)cc1`, the cytotoxicity call was “inactive”.

Regarding `COC(=O)C1C2CC3c4[nH]c5cc(OC)ccc5c4CCN3CC2CC(OC(=O)c2cc(OC)c(OC)c(OC)c2)C1OC` (stereo not given), the cytotoxicity call is “active”.

Turning to `O=C(CN1CCOCC1)N/N=C/c1ccc([N+](=O)[O-])o1`, the cytotoxicity call was “inactive”.

`Nc1ccc(S(=O)(=O)c2ccc(N)cc2)cc1`: the cytotoxicity call is “inactive”.

For the molecule `C[C@H]1CN([C@@H](C)CO)C(=O)c2cc(NC(=O)NC3CCCCC3)ccc2O[C@@H]1CN(C)S(=O)(=O)c1cn(C)cn1`, the cytotoxicity call was “inactive”.

As to `C[C@@H]1CCCCO[C@H](CN(C)C(=O)Nc2ccc(F)cc2)[C@H](C)CN([C@H](C)CO)C(=O)c2cc(NS(=O)(=O)c3cccs3)ccc2O1`, the cytotoxicity call is “inactive”.

For `Nc1cc(=O)nc(C(F)(F)F)[nH]1`, the cytotoxicity call is “inactive”.

Consider `C[C@H](CO)N1C[C@H](C)[C@H](CN(C)Cc2ccc(C(=O)Nc3ccccc3N)cc2)Oc2ccc(NS(=O)(=O)c3cn(C)cn3)cc2CC1=O`, for which the cytotoxicity call is “inactive”.

For the molecule `COc1ccc(S(=O)(=O)Nc2ccc3c(c2)C(=O)N([C@@H](C)CO)C[C@@H](C)[C@H](CN(C)CC2CCCCC2)OCCCC[C@H](C)O3)cc1`, the cytotoxicity call is “inactive”.

Consider `CN(C)S(=O)(=O)N1C[C@H]2C[C@H](C(=O)Nc3cccnc3)[C@@H](C1)O2`, for which the cytotoxicity call is “inactive”.

With `COc1cc(/C=C/C(=O)C2=C(NCCc3ccccc3)S[C@H](c3ccc(O)c(OC)c3)CC2=O)ccc1O`, the cytotoxicity call was “inactive”.

As to `CC(=O)N(C)CCc1ccc(C)[n+]([O-])c1`, the cytotoxicity call is “inactive”.

For the molecule `Cc1ccc(S(=O)(=O)N2C[C@@H](O)COC[C@@H]3O[C@@H](CC(=O)NCc4ccc5c(c4)OCO5)CC[C@H]32)cc1`, the cytotoxicity call is “inactive”.

Take `Cc1ccc(S(=O)(=O)Nc2ccc3c(c2)CC(=O)N([C@H](C)CO)C[C@H](C)[C@@H](CN(C)Cc2ccc(Oc4ccccc4)cc2)O3)cc1`: the cytotoxicity call was “inactive”.

Regarding `C[C@@H]1CCCCO[C@@H](CN(C)S(=O)(=O)c2cn(C)cn2)[C@H](C)CN([C@@H](C)CO)C(=O)c2cc(NS(=O)(=O)c3cn(C)cn3)ccc2O1`, the cytotoxicity call is “inactive”.

As for `C[C@H]1CCCCO[C@@H](CN(C)C(=O)c2ccncc2)[C@@H](C)CN([C@@H](C)CO)C(=O)c2cc(NC(=O)NC3CCCCC3)ccc2O1`, the cytotoxicity call is “inactive”.

For the molecule `Cc1ccc(S(=O)(=O)N(C)C[C@H]2Oc3c(NS(=O)(=O)c4ccc(F)cc4)cccc3C(=O)N([C@H](C)CO)C[C@@H]2C)cc1`, the cytotoxicity call was “inactive”.

`O=C(C=Cc1ccc(O)c(O)c1)C=C(O)C=Cc1ccc(O)c(O)c1`: the cytotoxicity call is “active”.

On to `N#C/C(=C\c1ccc(O)c(O)c1)C(N)=O`, for which the cytotoxicity call is “active”.
